Measurements reported in PubChem BioAssay (NCI).
About 83,000 compounds went through this panel and 20% of them were active in at least one assay; those are over-represented in the sample as a whole.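 48-hour exposure, single concentration, 96-well plates; percent growth endpoint where 0 means no net growth. Active: below 10.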 Values without a mark were called inactive. Active and inactive are the calls of the source.

Columns and labels:
Test in all cases: NCI-60 one-dose screen, 48 h (100 = growth as untreated, 0 = no growth, -100 = all killed)
Details in all cases: 10 µM unless noted
[1] = tested on: SK-MEL-2 melanoma
[2] = tested on: EKVX NSCLC
[3] = tested on: SN12C renal
[4] = tested on: UO-31 renal
[5] = tested on: TK-10 renal
[6] = tested on: ACHN renal
[7] = tested on: CAKI-1 renal
[8] = tested on: A498 renal
[9] = tested on: CCRF-CEM leukemia
[10] = tested on: MOLT-4 leukemia

CC1=C(CCC(C)N(C)Cc2ccc(OCCCN3CCCC3)cc2)C(C)(C)CCC1 (stereo not given)
growth [1]: -55.2% (active)
growth [2]: 47.4%
growth [3]: 56.9%
growth [4]: 20.3%
growth [5]: 49.9%
growth [6]: 36.8%
growth [7]: 49.9%
growth [8]: 57.2%
growth [9]: 11.1%
growth [10]: -24.2% (active)

CCOC(=O)CSc1ncnc2c1c(-c1ccccc1)c(-c1ccccc1)n2-c1ccc(C)cc1
growth [1]: 82.4%
growth [2]: 43.9%
growth [3]: 64.3%
growth [4]: 73.4%
growth [5]: 78.5%
growth [6]: 90.7%
growth [7]: 75.6%
growth [8]: 75.2%
growth [9]: 67%
growth [10]: 67.4%

O=C(NCc1ccccc1)Nc1ccccc1CNc1nc(Nc2ccc(OCCN3CCCC3)cc2)ncc1Cl
growth [1]: 108%
growth [2]: 99.2%
growth [3]: 101%
growth [4]: 71.7%
growth [5]: 110%
growth [6]: 92.3%
growth [7]: 106%
growth [8]: 77.2%
growth [9]: 20%
growth [10]: 74.1%

CS(=O)(=O)Nc1cc(-c2ccc3ncnc(Nc4ccc5c(cnn5Cc5ccccn5)c4)c3c2)cnc1Cl
growth [1]: 61.8%
growth [2]: 80.8%
growth [3]: 72.5%
growth [4]: 64.8%
growth [5]: 65.5%
growth [6]: 88%
growth [7]: 65.4%
growth [8]: 20.4%
growth [9]: 60%
growth [10]: 78.7%

O=S(=O)(NCCNc1cc(-c2c(-c3cccc(O)c3)nc3sccn23)ccn1)c1ccc(C(F)(F)F)cc1
growth [1]: 43.9%
growth [2]: 35.7%
growth [3]: 35.6%
growth [4]: -71.8% (active)
growth [5]: 67.9%
growth [6]: 33.2%
growth [7]: 29.3%
growth [8]: 40.2%
growth [9]: 25.4%
growth [10]: 9.21% (active)

CN1CCN(C(=O)OCc2ccc3c(Cl)cc(Cl)c(O)c3n2)CC1
growth [1]: 76%
growth [2]: 79.7%
growth [3]: 56.9%
growth [4]: 34%
growth [5]: 105%
growth [6]: 45%
growth [7]: 55.1%
growth [8]: 106%
growth [9]: 40.5%
growth [10]: 8.31% (active)

CCN(CC)c1ccc(/C=C/C(=O)c2ccc(Nc3nc(Nc4ccccc4)nc(Nc4ccccc4)n3)cc2)cc1
growth [1]: 27.9%
growth [2]: 31.5%
growth [3]: 74%
growth [4]: 23.9%
growth [5]: 59.3%
growth [6]: 49.1%
growth [7]: 44%
growth [8]: 30.3%
growth [9]: 5.63% (active)
growth [10]: 22.6%

CCc1ccc(Oc2cn[nH]c2-c2ccc(OCCc3ccc(F)cc3)cc2O)cc1
growth [1]: 90.1%
growth [2]: 87.9%
growth [3]: 95.3%
growth [4]: 81.7%
growth [5]: 66.8%
growth [6]: 94%
growth [7]: 100%
growth [8]: 105%
growth [9]: 95.6%
growth [10]: 84.4%

O=C1NC(=O)c2c1c1c3ccccc3ccc1c1[nH]c3ccc(Br)cc3c21
growth [1]: 35.4%
growth [2]: 18%
growth [3]: 9.28% (active)
growth [4]: 2.24% (active)
growth [5]: 36.8%
growth [6]: 1.55% (active)
growth [7]: 15.8%
growth [8]: -10.7% (active)
growth [9]: 10.8%
growth [10]: 9.35% (active)

Cc1ccc(-c2nc(N3CCNCC3)c3oc(-c4ccccc4)nc3n2)cc1
growth [1]: 61.2%
growth [2]: 101%
growth [3]: -84.3% (active)
growth [4]: -90.6% (active)
growth [5]: -98.6% (active)
growth [6]: -99.8% (active)
growth [7]: 40.5%
growth [8]: 95.7%
growth [9]: -76% (active)
growth [10]: -68.8% (active)

O=C(CN1C(=O)CCC1=O)Nc1ncc(Cc2ccc(F)cc2)s1
growth [1]: 100%
growth [2]: 92.6%
growth [3]: 98.8%
growth [4]: 76%
growth [5]: 101%
growth [6]: 98.6%
growth [7]: 91.5%
growth [8]: 105%
growth [9]: 105%
growth [10]: 102%

N#C/C(=C\c1ccc2ccccc2c1)c1cc2ccccc2[nH]1
growth [1]: 43.5%
growth [2]: 55.3%
growth [3]: 49.8%
growth [4]: 49%
growth [5]: 75.6%
growth [6]: 50.4%
growth [7]: 38.1%
growth [8]: 33.7%
growth [9]: 18.5%
growth [10]: 29%

COC(=O)c1ccc2c(c1)C(=O)c1c-2n(CCCN)c(=O)c2cc([N+](=O)[O-])ccc12
growth [1]: -49.8% (active)
growth [2]: -87.7% (active)
growth [3]: -100% (active)
growth [4]: -100% (active)
growth [5]: -83% (active)
growth [6]: -100% (active)
growth [7]: -94.2% (active)
growth [8]: -100% (active)
growth [9]: -83.9% (active)
growth [10]: -58.6% (active)

Brc1ccc2[nH]cc(-c3nonc3-c3c[nH]c4ccccc34)c2c1
growth [1]: 54%
growth [2]: 28.4%
growth [3]: 57.1%
growth [4]: 30.4%
growth [5]: 41.7%
growth [6]: 34.2%
growth [7]: 25.3%
growth [8]: 43%
growth [9]: 38.8%
growth [10]: 27%
